# Source: PubChem (National Center for Advancing Translational Sciences (NCATS))
# Hits are enriched below; roughly 20% of the tested compounds scored in any of these assays.
# Pf growth 96h: Primary qHTS for delayed death inhibitors of the malarial parasite plastid, 96 hour incubation; actives 6.9% (n = 320,000); Potency, µM (doses to about 28.7 µM), without a hit: top-dose activity change, negative = inhibition, most hits filed as inhibitors; P. falciparum luciferase reporter growth, 96 h; AID 504834, 2011; also: potency is read from the fitted curve at half-maximal effect; % is scaled to controls: 0 for no effect and ±100 for the full control effect
#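 P. falciparum expressing integrated firefly luciferase, in erythrocytes at 2% hematocrit, 0.05% parasitemia, incubated with compounds 96 h at 37 C, 5% CO2. Growth inhibition read as loss of luminescence; two-generation exposure targets delayed-death apicoplast inhibitors.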
# Cycloheximide cs: Cycloheximide Counterscreen for Small Molecule Inhibitors of Shiga Toxin. AID 2314, 2010. cell reporter, cycloheximide protein synthesis inhibition counterscreen. actives 12% (n = 300,000). max response, %; in the data active = max response mostly above about 13%, no sharp cut-off; inactive = mostly below about 14%; also: read at 38.3 µM for the half of the compounds with a filed dose; 0% is about no effect
# Pf growth 48h: Primary qHTS for delayed death inhibitors of the malarial parasite plastid, 48 hour incubation; P. falciparum luciferase growth in erythrocytes, 48 h; actives 5.9% (n = 310,000); AID 504832, 2011; Potency, µM (top dose mostly 28.7 µM), without a hit: at the highest dose activity change, negative = inhibition, hits mostly inhibitors; also: potency is read from the fitted curve at half-maximal effect; % is scaled to controls: 0 for no effect and ±100 for the full control effect
#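 Luciferase-expressing parasites in RBCs, 2% Hct / 0.1% parasitemia final; RPMI 1640 + 0.5% Albumax; 37 C, 5% CO2, one generation; luminescence read-out, lower signal = inhibition.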
# Shiga toxin inh: A qHTS for Small Molecule Inhibitors of Shiga Toxin; Vero cells, Shiga toxin protein synthesis inhibition reporter; AID 2315, 2010; actives 9.2% (n = 290,000); inhibition, % at 38.7 µM; in the data active = inhibition mostly above about 28%, no sharp cut-off; inactive = mostly below about 43%; also: 0% is about no effect
# HCMV inh: qHTS Assay for inhibitors of the human cytomegalovirus (HCMV). HFF cells, HCMV-luciferase reporter, 72 h; stronger effect = lower value. activity change, negative = inhibition, % at 57.5 µM. actives 4.5% (n = 410,000); in the data active = activity change below about -60%; inconclusive = no clear call, values can overlap the other calls; inactive = above about -39%; also: % is scaled to controls: 0 for no effect and ±100 for the full control effect
#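 Compounds were evaluated in HFFs infected with an HCMV luciferase reporter virus (MOI 1 PFU/cell). Luciferase in lysates collected 72 h post infection served as the replication measure.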
# The depositor's hits bear a star; i = inactive; ? = inconclusive; / = not tested or not shown; + = active, no number; [ ] = dose if it differs, or a comment. Unless noted, calls follow the shape of the dose curve; as a rule, active = well fitted inhibition curve with a large enough effect; inconclusive = small, poorly fitted or top-dose-only effect, or another doubt; inactive = no such curve, though single readings can be large or run the other way.
SMILES,Pf growth 96h,Cycloheximide cs,Pf growth 48h,Shiga toxin inh,HCMV inh
COc1cc(/C=C2\SC(c3ccc(C)cc3)=NC2=O)ccc1O,?,23*,?,52*,-6
CCOC(=O)c1cnc2c(OC)cccc2c1N1CCN(c2ccc(OC)cc2)CC1,9%,-4,12µM*,12,28
Clc1cccc(/C=N/N2CCN(Cc3ccccc3)CC2)c1,-15%,21*,46%,51,11
C=CCN(CC=C)CCOc1ccc(C)cc1[N+](=O)[O-],?,26*,15%,71*,98
Cc1cccc(NC(=O)CSc2cc(C(=O)c3nccn3C)c3ccccc3n2)c1,15%,-2,-2%,-4,10
COc1ccc(/C=C/C(=O)c2ccc([N+](=O)[O-])o2)cc1,20%,/,?,/,44
CC12CCC(C(=O)N3CCN(Cc4ccccc4)CC3)(OC1=O)C2(C)C (stereo not drawn),/,-4,/,-13,30
O=C(Cn1ccc([N+](=O)[O-])n1)N1CCCc2ccccc21,196%,54*,140%,127*,-13
O=C(Nc1cccs1)NC1CCCC1,/,25*,/,95,?
Cc1ccc(CNC(=O)c2ccc3c(c2)N(Cc2cccc(C)c2)C(=O)CS3)cc1,/,/,/,/,-13
COc1ccc(S(=O)(=O)N2CCCCCC2)cc1C(=O)NCc1ccco1,/,/,/,/,16
O=C(COC(=O)c1ccco1)NCc1ccccc1Cl,11%,32*,5%,86*,19
Cn1cnnc1SCC(=O)Nc1ccc2nc(SCc3cccc4ccccc34)sc2c1,?,-4,/,-9,?
COc1cc(CNC(=O)c2ccc3c(c2)N(C)C(=O)C2CCCCN32)cc(OC)c1OC (stereo not drawn),/,/,/,/,-3
O=C(NC1CCS(=O)(=O)C1)c1ccccc1Cl (stereo not drawn),/,/,/,/,-21
Cc1nn(CC(=O)Nc2ccc(Cl)cn2)c(C)c1[N+](=O)[O-],-29%,-5,/,-5,-10
O=C(N/N=C/c1cccc2ccccc12)c1ccccc1Cl,29%,13*,-7%[0.00184 µM],49,-36
CCOC(=O)N1CCN(S(=O)(=O)c2ccc(C(=O)NNc3nc4ccc(Cl)cc4s3)cc2)CC1,?,1,0%,-13,/
O=C(CNCc1ccccc1)Nc1ccc(Cl)cc1,76%,28*,-7%[0.00184 µM],79*,3
COc1cccc(C=NNC(=O)c2ccncc2)c1O,/,/,/,/,6
CCCSc1sc(C(=O)OC)c(-c2cccs2)c1C#N,10µM*,1,10µM*,-1,2
Cc1ccc(N(CC(=O)NCc2ccc(F)cc2)C(=O)c2csnn2)cc1C,-10%,4,10%,16,6
CCOC(=O)c1c(C)[nH]c(C(=O)Cn2c(=O)oc3ccccc32)c1C,28%,30*,6%,16,-14
Oc1cccc(NC(=S)Nc2ccc(SC(F)F)cc2)c1,64%,21*,48%,20,-7
Cc1ccc(/C=N/N2CCOCC2)s1,92%,46*,i,68*,79
SMILES,Pf growth 96h,Cycloheximide cs,Pf growth 48h,Shiga toxin inh,HCMV inh
Cc1ccc(N2CCN(C(C(=O)Nc3c(C)cccc3C)c3ccccc3OC(F)(F)F)CC2)cc1 (stereo not drawn),/,/,/,/,-16
CC1CCN(CC(=O)N2CC(=O)Nc3ccccc32)CC1,-21%,-5,-27%,3,3
Cc1cc(C(=O)N/N=C\c2cc(C(C)(C)C)ccc2O)n[nH]1,2%,47*,12µM*,41*,/
O=S1(=O)N(CCN2CC=C(c3c[nH]c4cc(F)ccc34)CC2)c2cccc3c2N1CCC3,0.93µM*,/,1.2µM*,/,-80*
CCc1nnc(NS(=O)(=O)c2ccc(N/C=C\C(=O)c3cccc4ccccc34)cc2)s1,9.3µM*,1,-29%,-7,-12
Cc1nc(C)c(CC(=O)N/N=C/c2ccc(O)cc2)c(=O)[nH]1,44%,-4,22%,13,-11
COc1ccccc1-c1ccc(Nc2cccc(C(F)(F)F)c2)nn1,-2%,15*,37%,14,23
Cc1c(CN2CCCC(C(=O)Nc3cccc(-n4cccn4)c3)C2)cnn1C (stereo not drawn),13µM*,5,-25%,5,18
O=C(Nc1cc(-c2nc3cc(Cl)ccc3o2)ccc1Cl)c1cccc2ccccc12,/,/,/,/,82
Cc1ccc(S(=O)(=O)NCC(=O)N(CC(=O)NCC2CCCO2)Cc2ccco2)cc1 (stereo not drawn),i,10*,19%,29,-7
COc1ccc(C(=S)N2CCOCC2)cc1OC(=O)c1cc([N+](=O)[O-])c(C)c([N+](=O)[O-])c1,21%,11,10%,-7,31
Cc1cccc(CNC(=O)CCn2c(=O)c3cccn3c3ccc(F)cc32)c1,/,/,/,/,-85*
CCOC(=O)/C(C#N)=C/c1cn(CCOc2ccc(OC)cc2)c2ccccc12,22%,10,?,-3,24
COc1ccc(C(=O)c2sc(Nc3ccccc3)nc2C)cc1,?,7,-15%,8,20
O=C(Nc1ccccc1N1CCCC1)c1ccc(Br)o1,-12%,9.2*,-25%,21,-18
COc1ccccc1N=NC1=C(O)CC(C)(C)CC1=O,-1%,23*,19%,+,-33
COc1ccccc1NS(=O)(=O)c1cc(NC(=O)/C=C/c2cccs2)ccc1N1CCOCC1,?,-2,12µM*,-8,-13
CC(C)C(=O)Nc1ccccc1-c1nc2ccccc2[nH]c1=O,-13%,-2,0%,5,-17
CCCOc1cccc(C(=O)Nc2ccc(Br)cc2F)c1,-9%,42*,98%,68*,87
CCC(C)Nc1nnnc2c1sc1nc3c(cc12)COC(C)(C)C3 (stereo not drawn),-13%,9,?,19,?
CCOc1ccc(N(CC(=O)NC2CCCC2)C(=O)CCC(=O)Nc2nccs2)cc1,?,1,0%,-2,3
CC1CCCCN1CCCNC(=O)CCCN1C(=O)c2cccnc2Sc2ccccc21 (stereo not drawn),?,7,12%,-2,/
O=C(Nn1c(-c2ccncc2)nc2ccccc2c1=O)c1ccc([N+](=O)[O-])cc1Cl,?,-1,-8%,-6,-20
Fc1ccc(N/N=C/C=C/c2ccccc2)c(F)c1,?,32*,48%,34*,85
